A selection: hits, their analogues and other compounds. The true share with any hit is near 5.9%.
GLP1R ag – activates the human GLP-1 receptor | P43220 | HEK293 GLP-1R CRE-luciferase, luminescence, 4-6 h; cells express a hypersensitive GLP-1R form | Potency, µM (highest dose often 45.6 µM), hits mostly activators | hit rate 0.007% among 380,000 | AID 624172
Target sequence (P43220 whole entry, looked up): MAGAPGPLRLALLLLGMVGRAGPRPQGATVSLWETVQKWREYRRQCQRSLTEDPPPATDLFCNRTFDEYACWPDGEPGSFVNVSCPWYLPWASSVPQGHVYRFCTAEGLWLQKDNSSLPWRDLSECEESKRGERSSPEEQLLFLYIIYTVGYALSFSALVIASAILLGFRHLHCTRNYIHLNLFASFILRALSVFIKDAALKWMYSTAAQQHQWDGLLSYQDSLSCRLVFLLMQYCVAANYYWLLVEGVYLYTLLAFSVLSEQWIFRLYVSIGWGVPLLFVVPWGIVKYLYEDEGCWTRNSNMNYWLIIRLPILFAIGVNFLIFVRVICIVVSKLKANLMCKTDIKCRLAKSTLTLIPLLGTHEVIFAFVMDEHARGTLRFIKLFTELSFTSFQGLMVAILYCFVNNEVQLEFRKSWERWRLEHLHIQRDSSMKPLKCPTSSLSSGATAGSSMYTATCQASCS
GLP1R cytotox – cytotoxicity in counter-screen for GLP-1R inverse agonists. HEK293 cAMP-luciferase reporter cells, luminescence, 24 h. Potency, µM (highest dose often 38.3 µM), usual class: inhibitors. hit rate 0.13% among 410,000. AID 624418;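 note: loss of luciferase light is scored as toxicity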
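To flag toxic compounds, the library was rerun on cells for 24 hr at 37 deg C and 5% CO2. Viability-linked luminescence was captured 12 min after adding luciferase detection reagent.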
RORgamma inh – inhibitors of mouse ROR gamma transcriptional activity. Drosophila S2 Gal4-RORgamma UAS-luciferase reporter, 20 h. P51450. hit rate 5.4% among 310,000. Potency, µM (highest dose often 53.6 µM), actives largely listed as inhibitors; note: nearly all actives have a fitted effect of over 60% in size
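In this cell-based reporter format, copper sulfate (700 uM final) drives Gal4–ROR gamma fusion expression from a metallothionein promoter in Drosophila Schneider cells; compounds preincubated 1 hr, reporter read after 20 hr at ambient temperature.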
GLP-1R inv ag – GLP-1 receptor (human) inverse agonism; P43220; AID 624417; HEK293 GLP-1R CRE-luciferase, luminescence, 24 h; GLP-1R form is constitutively active; Potency, µM (top dose mostly 38.3 µM), hits mostly inhibitors; hit rate 1.6% among 410,000; note: nearly all actives have a fitted effect of over 55% in size
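Assay principle: reduced luminescence from a cAMP-responsive reporter in HEK293 cells co-expressing a constitutively active GLP-1R. Conditions: 24 hr compound incubation, 37 deg C, 5% CO2.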
VP16 counter – Gal4-VP16 reporter inhibition counter-screen; Drosophila S2 Gal4-VP16 UAS-luciferase, luminescence, 20 h; Potency, µM (doses to about 53.6 µM), most hits filed as inhibitors; hit rate 3.5% among 310,000; AID 2546;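 note: Gal4-VP16 expression switched on by copper sulfate through the metallothionein promoter; nearly all actives have a fitted effect of over 50% in size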
A number is an active result; i = inactive; ? = inconclusive; nt = not tested or not shown; [ ] = another dose, or the depositor's remark. Calls come from the whole dose curve; as a rule, active = well fitted curve in the direction sought with a large enough effect; inconclusive = small, poorly fitted or top-dose-only effect, or another doubt; inactive = no such curve, though single readings can be large; an effect the other way counts as inactive or inconclusive.

SMILES | GLP1R ag | GLP1R cytotox | RORgamma inh | GLP-1R inv ag | VP16 counter
Cc1c(C)c2ccc(OCC(=O)Nc3ccccn3)c(C)c2oc1=O | i | i | ? | 10µM | ?
CCS(=O)(=O)c1ncc(Cl)c(C(=O)NCc2ccccc2)n1 | nt | i | nt | i | nt
CC(/C=N/n1c(-c2cc(C)[nH]n2)n[nH]c1=S)=C\c1ccco1 | i | i | i | i | i
COc1ccccc1-c1c(C)nn2c(N3CCCCCC3)cc(C)nc12 | i | i | 15.8µM | ? | 20µM
N#CCC(=O)N/N=C/c1cn(Cc2ccc(Cl)c(Cl)c2)c2ccccc12 | i | ? | i | 1.3µM | ?
S=C(NCCc1ccc(Cl)cc1)Nc1ccc(Cl)cc1Cl | i | ? | 5.6µM | 10µM | 4.5µM
Cc1ccc2cc(CN(C)C(=O)c3cccc(Cl)c3)c(=O)[nH]c2c1 | nt | i | nt | i | nt
CCOC(=O)CCC(=O)Nc1ccc(S(=O)(=O)N2CCc3ccccc32)cc1 | i | i | i | i | i
O=C(Nc1ccc(C(=O)OCc2cc(=O)n3c4c(sc3n2)CCCC4)cc1)c1ccc(F)cc1 | nt | i | nt | i | nt
COc1cccc(-c2cc(C(F)(F)F)n3nc(N)nc3n2)c1 | i | i | i | i | i
CC1CCC(n2c(=S)[nH]c3ccccc3c2=O)CC1 (stereo not given) | i | i | 0.2µM | ? | 1µM
CCCCOc1ccc(C(=O)OC2CC(C)N(C)CC2C)cc1 (stereo not given) | i | i | i | 3.5µM | i
CCC1CN(C(=O)Nc2cccc(OC)c2)c2ccccc2O1 (stereo not given) | nt | i | nt | ? | nt
COc1cc(/C=N/NC(N)=S)ccc1OC(=O)c1ccc(C)cc1 | i | ? | 20µM | ? | ?
O=C(c1ccccc1CCc1ccccc1)N1CCCC1 | i | i | i | ? | i
Brc1cc2c(cc1/C=N/Nc1nc(N3CCCCC3)nc(N3CCCCC3)n1)OCO2 | nt | nt | 1.8µM | nt | i
CSc1ccccc1NC(=S)NCc1ccc(Cl)cc1 | i | ? | 7.1µM | ? | 11µM
O=C(/C=C/c1ccccc1)NC(=S)Nc1ccc(N2CCOCC2)cc1 | i | i | 1µM | i | 3.16µM
COc1cc(C(=O)Nc2cccc3ncccc23)cc(OC)c1OC | i | i | 35.5µM | i | i
COc1ccc(C/C(N)=N/OC(=O)c2cccc([N+](=O)[O-])c2)cc1 | ? | i | i | i | i
CC(C)n1cc(/C=N/NC(=O)COc2cccc3cccnc23)c2ccccc21 | i | ? | ? | i | ?
COC(=O)C1=C[C@@H](C(=O)OC)[C@@H]2C3=C(C(=O)C2(C)C)[C@H](C)n2c(=O)n(C)c(=O)n2[C@@H]3C1 | nt | nt | i | nt | i
COc1ccc(C(=O)CSc2nnc(CNc3ccc(C)cc3C)n2Cc2ccco2)cc1 | i | i | i | i | i
CCOc1ccccc1Nc1nc(-c2sc(NC(=O)c3ccccc3)nc2C)cs1 | nt | nt | ? | nt | i
CCC1CCCCN1S(=O)(=O)c1cc(C(=O)Nc2ccc(C)c(F)c2)ccc1F (stereo not given) | nt | i | nt | 10µM | nt
SMILES | GLP1R ag | GLP1R cytotox | RORgamma inh | GLP-1R inv ag | VP16 counter
CCCCCCCc1c(C)nc(N2CCOCC2)[nH]c1=O | i | i | i | i | i
Cc1oc(-c2cccc(Cl)c2)nc1CSc1nc2ncccc2[nH]1 | nt | i | nt | i | nt
Cc1cccc(NC(=S)N2CCN(S(=O)(=O)c3ccc(F)cc3)CC2)c1 | i | ? | 13µM | i | i
COc1cc2c(C(=O)N3CCN(C)CC3)c(C)oc2cc1Br | i | i | i | i | i
O=C(CN1C(=O)NC2(CCc3ccccc32)C1=O)Nc1cccc(Cl)c1 (stereo not given) | i | i | nt | 11µM | nt
COc1ccc(/C=C2/SC(=S)N(CCCC(=O)Nc3ccc(O)cc3)C2=O)cc1 | i | ? | 0.28µM | 5.6µM | 1.4µM
Cc1ccc(N(CC(C)C)S(=O)(=O)c2nnc(NC(=O)c3cccs3)s2)cc1 | nt | i | nt | ? | nt
Cc1ccc2c(c1)c1c(c(=O)n(-c3ccccc3C)c(=O)n1Cc1ccccc1F)n2C | i | i | nt | i | nt
CCOCCCn1c(SCC(=O)Nc2ccc(C)cc2)nc2ccccc2c1=O | nt | i | nt | i | nt
Nc1c(S(=O)(=O)c2ccccc2)cnc2c(-c3ccc(F)cc3)cnn12 | i | i | 4.47µM | i | 10µM
CN(C)c1ncc2nc(-c3ccc(F)cc3)c(=O)n(C[C@H]3CCCO3)c2n1 | nt | nt | i | nt | i
CC1(C)CC(=O)C(C=Nc2ccc(N)cc2)=C(O)C1 | i | i | i | i | ?
O=C(N/N=C/c1c(O)ccc2ccccc12)c1cccc(C(F)(F)F)c1 | i | ? | 3.2µM | ? | 5µM
COc1cc(C(=O)OC(COCCC(C)C)CN2CCOCC2)cc(OC)c1OC (stereo not given) | i | nt | nt | nt | nt
C/C(=N\NC(=O)c1nnn(-c2nonc2N)c1CN(C)c1ccccc1)c1ccccc1O | i | i | 1.6µM | ? | 4µM
Cc1ccc(C)c(C(=O)COc2ccccc2[N+](=O)[O-])c1 | i | i | i | i | 13µM
CCCCNC(=S)N1CCN(c2ccccc2Cl)CC1 | i | i | 11µM | ? | i
Cc1cc(C)c(NC(=S)N(CCN(C)C)Cc2cccs2)c(C)c1 | i | ? | i | ? | i[10 µM]
CN(C)CCNC(=O)c1cccc(S(=O)(=O)Nc2ccc(F)cc2)c1 | i | i | i | i | i
O=C(N/N=C/c1cccs1)c1ccc2c(c1)OCO2 | i | i | 14.1µM | i | ?
COc1cccc(CN2C(=O)c3ccccc3Sc3ccc(C(=O)NCCc4ccc(C)cc4)cc32)c1 | i | i | nt | i | nt
O=C1OCCC1Sc1nc2ccccc2c(=O)n1Cc1ccc(F)cc1 (stereo not given) | i | i | 3.98µM | i | 8.91µM
Fc1cccc2sc(Nc3nc4cc5c(cc4s3)OCCO5)nc12 | i | i | 5.6µM | ? | 11µM
O=C(c1cc(-c2ccc(Cl)cc2Cl)on1)N1CCCCCC1 | i | i | 8.91µM | ? | ?
COc1cc2[nH]c(=S)nc(NCCCOC(C)C)c2cc1OC | i | i | 15.8µM | i | ?
SMILES | GLP1R ag | GLP1R cytotox | RORgamma inh | GLP-1R inv ag | VP16 counter
COc1ccc(CCNC(=O)c2ccc3c(c2)N(Cc2cccc(Cl)c2)C(=O)c2ccccc2S3=O)cc1OC (stereo not given) | nt | i | nt | i | nt
COc1ccccc1CCn1c(=O)c(-c2cccs2)nc2cncnc21 | nt | nt | i | nt | i
Cc1nc2sc3c(c2c(=O)[nH]1)CCCC3 | i | i | i | i | i
Cc1ccc2ncc3c(-c4ccccc4)nn(CC(=O)NC4CCCCC4)c3c2c1 | nt | i | nt | i | nt
CCOC(=O)c1nn(-c2cc(C(=O)OC)cc(C(=O)OC)c2)cc1O | i | i | i | i | i
CCCCNC(=S)NNC(=O)c1ccco1 | i | i | 13µM | i | ?
O=C(CCCCCn1c(=S)[nH]c2ccc(N3CCOCC3)cc2c1=O)NCc1cccc(Cl)c1 | i | i | 10µM | i | i

Screening results: PubChem, National Center for Advancing Translational Sciences (NCATS)
